A short description of test [1]: inhibitors of TNFa-induced NFkB p65 translocation, primary screen, imaging, HUVEC, MLSMR starter and 10KST1 sets (AID 438;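 active = inhibition above 20% together with a positive visual image hit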;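 also: compound added about 3h40 before a 20 min TNFalpha stimulation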;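 as to inhibition: signal is the nuclear over cytoplasmic p65 intensity ratio per well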). The settings on record: HUVEC TNFa-induced p65 nuclear translocation; cell count: measured here: nuclei count (cytotoxicity indicator), at 2.08 µM; inhibition: at 2 µM, stronger effect = higher value, 0% TNFa-plus-vehicle, 100% no-TNFa wells.
Test [2] in a line: reduction of polyQ htt aggregates in cells – imaging, exon1htt(103Q)mCFP cells, high-content imaging, primary screen (AID 483;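 active = visual image review flags a hit and inhibition of aggregation exceeds 20%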;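 also: compound exposure lasted 3 days before fixation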;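 as to nuclei count: percent of the per-plate median nuclei count of sample wells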). The conditions noted are these: exon1htt(103Q)mCFP cell line, aggregate imaging, at 2 µM; inhibition of aggregation: stronger effect = higher value; nuclei count: measured here: cell count, toxicity.
The nature of test [3]: endothelial E-selectin expression blockers – imaging, HUVEC, immunofluorescence, MLSMR starter and 10KST1 sets, primary screen (AID 487;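 active = visually confirmed hit in the image check and inhibition above 20%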;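 as to inhibition: signal is fraction of cell area covered by stained E-selectin grains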;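 as to nuclei count: 100% = median nuclei count of all wells on the same plate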). The conditions noted are these: HUVEC TNFalpha-induced E-selectin immunofluorescence imaging, at 2 µM; inhibition: stronger effect = higher value; nuclei count: measured here: cell number, toxicity.
Test [4] in a line: Primary imaging screen for DUSP6 inhibitors that restore phospho-Erk in transfected HeLa cells, chemical complementation (AID 609;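 active = compounds giving at least 50% inhibition in the cell-based MKP-3 phosphatase rescue imaging test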;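 as to inhibition: phospho-Erk level distribution per well compared with pooled transfected vehicle control wells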). The conditions noted are these: HeLa MKP-3 transfected, phospho-Erk imaging KS statistic, at 10 µM, cells stimulated with TPA for 15 min.
Test [5] concerns the target Dual specificity protein phosphatase 6 (Homo sapiens) (UniProt Q16828). The description is as above. The conditions noted are these: HeLa MKP-3 transfected, phospho-Erk imaging KS statistic; at 10 µM; stronger effect = higher value; cells stimulated with TPA for 15 min.
Test [6] addresses Voltage-gated potassium channel subunit beta-2 (Rattus norvegicus) (UniProt P62483). Nature of the test: inhibitors of rat Kvbeta2 reductase activity – biochemical, NADPH fluorescence, primary screen (AID 622;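 active = fluorescence slope higher than the sample average by over 3 SD, cut at about -0.22 in these data, passing the limit was not always enough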;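 also: slope of raw intensity against log time taken from 70 to 1610 s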). The conditions noted are these: recombinant KvBeta, 4-cyanobenzaldehyde reduction, at 10 µM, stronger effect = higher value.
For test [7] the target is unchanged. Nature of the test: enhancers of rat Kvbeta2 NADPH turnover – biochemical, NADPH fluorescence, primary screen (AID 623;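 active = NADPH fluorescence slope more negative than the mean of all samples by about 3 SD, 99.7% confidence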;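 also: fluorescence intensity change per second fitted from 20 to 320 s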). The settings on record: Recombinant KvBeta, NADPH fluorescence decrease slope, 10 min; at 10 µM; stronger effect = lower value.
The target of test [8] is Alpha-2C adrenergic receptor (Homo sapiens) (UniProt P18825). Nature of the test: compounds altering alpha2C-coupled GIRK flux – cell-based, HEK293 alpha2C/GIRK1/2, thallium flux, primary screen (AID 624;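 active = fluorescence slope after compound addition differing from the mean of all screened samples at 99.7% confidence, in either direction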;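 also: slope of fluorescence ratio to pre-addition baseline per second over 15 to 24 s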). The conditions noted are these: thallium flux BTC fluorescence, at 10 µM, actives lie on both sides.
Test [9] can be described thus: inhibitors of larval lipid processing in zebrafish, primary screen, whole organism, PED6 fluorescence, gall bladder and intestine (AID 686;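 active = a full or partial loss of lipid-probe fluorescence in the fish gall bladder, intestine or both, judged by eye; inactive = no fluorescence loss, or compound toxic to the fish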;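 also: larvae 5 to 7 days old with five fish per well; signal comes from phospholipase A2 cleavage of quenched PED6 carried via bile; overnight exposure to compound and PED6 before scoring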). The conditions noted are these: Zebrafish larvae PED6 lipid processing, fluorescence scoring; screened at 20 µM (by protocol).
Test [10] is described as follows: loss of swimming-algae plug formation – whole organism, Chlamydomonas reinhardtii, WT vs cilia-less mutant, absorbance, 96-well, primary screen (AID 463189).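 Also: 0% = wild type cc124 cells in DMSO and 100% = ciliumless bld1 mutant cells.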 The conditions noted are these: Chlamydomonas reinhardtii gravitaxis, OD600 absorbance, 2 days; at 10 µM; stronger effect = higher value.
Test [11] is described as follows: blockers of RIG-like receptor reporter activation – cell-based, Sendai virus stimulus, luciferase, 10K MLSCN set, TLR/RLR signaling modifier project, primary screen (AID 602276;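 active = inhibition at or above 50% at 10 µM; inactive = inhibition below 50%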;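 also: firefly luciferase from ISG56 promoter only with Renilla not read in this screen; 0% = Sendai virus plus DMSO and 100% = medium plus DMSO without virus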). The settings on record: HEK293 RL24 IRF3 luciferase reporter, at 10 µM, stronger effect = higher value.
Test [12] can be described thus: TLR3 IRF3 reporter activation blockers – cell-based, poly I:C stimulus, luciferase, 10K MLSCN set, primary screen (AID 602277;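 active = inhibition of the reporter signal at or above 50%; inactive = inhibition below 50%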). The settings on record: HEK293-TLR3 RL24 IRF3 luciferase reporter, at 10 µM, stronger effect = higher value. For orientation: A reporter such as luciferase makes a cellular process visible.
Setting [13] is: measured here: cell density z-score.
Setting [14] is: measured here: nuclear c-Myc green intensity z-score.
[15] abbreviates: measured here: nuclear pErk red intensity z-score, stronger effect = higher value.

Ten compounds from PubChem BioAssay can be followed below.

Each structure is given as a SMILES string. Where “and” joins values, the source holds several entries; their conditions need not be identical. Equal values may be shown once. Calls of active or inactive are those of the source.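 The calls were made as follows, unless noted: active = inhibition at or above 50% relative to wild type and mutant plate controls; inactive = inhibition below 50%.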

Chain of Dual specificity protein phosphatase 6 (Homo sapiens) (Q16828 whole entry, looked up): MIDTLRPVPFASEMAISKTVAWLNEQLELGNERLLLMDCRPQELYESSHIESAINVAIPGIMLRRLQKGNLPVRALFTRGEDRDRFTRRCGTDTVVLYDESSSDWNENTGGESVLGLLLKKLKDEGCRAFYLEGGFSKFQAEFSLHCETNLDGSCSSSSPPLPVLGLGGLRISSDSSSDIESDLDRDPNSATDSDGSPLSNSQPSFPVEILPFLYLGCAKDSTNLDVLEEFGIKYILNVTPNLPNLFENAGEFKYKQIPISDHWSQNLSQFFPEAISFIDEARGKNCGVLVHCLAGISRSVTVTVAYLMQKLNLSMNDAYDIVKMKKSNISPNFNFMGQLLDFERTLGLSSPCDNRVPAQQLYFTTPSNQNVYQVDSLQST
Chain of Voltage-gated potassium channel subunit beta-2 (Rattus norvegicus) (P62483 whole entry, looked up): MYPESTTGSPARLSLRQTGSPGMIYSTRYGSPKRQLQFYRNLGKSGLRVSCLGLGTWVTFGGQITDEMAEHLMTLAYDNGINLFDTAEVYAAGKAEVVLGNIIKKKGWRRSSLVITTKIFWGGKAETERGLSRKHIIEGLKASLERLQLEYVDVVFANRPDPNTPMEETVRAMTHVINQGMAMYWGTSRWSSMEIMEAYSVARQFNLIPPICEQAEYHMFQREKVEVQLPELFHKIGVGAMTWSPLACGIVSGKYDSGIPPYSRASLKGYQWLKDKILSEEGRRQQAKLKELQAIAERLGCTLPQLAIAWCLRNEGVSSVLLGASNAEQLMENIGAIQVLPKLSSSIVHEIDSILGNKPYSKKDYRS
Chain of Alpha-2C adrenergic receptor (Homo sapiens) (P18825 whole entry, looked up): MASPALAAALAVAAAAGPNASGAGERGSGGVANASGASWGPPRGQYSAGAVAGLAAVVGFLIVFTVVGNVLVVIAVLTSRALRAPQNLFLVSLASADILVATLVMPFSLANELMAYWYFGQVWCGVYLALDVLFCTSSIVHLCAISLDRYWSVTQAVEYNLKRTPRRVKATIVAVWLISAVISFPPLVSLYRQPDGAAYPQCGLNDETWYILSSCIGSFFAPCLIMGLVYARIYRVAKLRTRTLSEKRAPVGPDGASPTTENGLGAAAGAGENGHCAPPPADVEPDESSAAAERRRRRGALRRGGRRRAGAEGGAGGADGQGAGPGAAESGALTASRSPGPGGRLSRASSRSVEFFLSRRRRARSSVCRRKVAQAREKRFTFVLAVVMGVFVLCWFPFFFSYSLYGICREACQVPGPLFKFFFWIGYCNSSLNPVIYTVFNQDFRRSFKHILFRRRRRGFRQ

Consider `CCN(CC)c1ncc(C)c(=O)[nH]1`, for which, in test [1], the cell count came to 410. Also, the inhibition in [1] is -19.3% (inactive); in [3] it was -44.9% (inactive); in test [5], -2.69% (inactive); in [10] it was 31.2% (inactive); in test [11], 22.3% (inactive); in test [12], 22% (inactive). For the same compound, the inhibition of aggregation in [2] is -26.9% (inactive). The nuclei count stood at 121% in [2] and 111% in [3]. Besides, the z-score in [4] (setting [13]) was 0.304; in test [4] (setting [14]), -0.433; in test [4] (setting [15]), -0.0626. For the same compound, the fluorescence slope in test [6] was -0.541 (inactive). In addition, the NADPH fluorescence slope in [7] was -8.2e-05 (inactive). Moreover, the slope in test [8] is 0.00493 (inactive). For the same compound, in [9], the outcome was inactive.

As to `Cc1ccccc1C(OCCN(C)C)c1ccccc1` (stereo not given), the cell count in [1] came out at 644. Also, the inhibition was -4.5% (inactive) in test [1]; -41.9% (inactive) in test [3]; -0.828% (inactive) in [5]; 24.9% (inactive) and 29.3% (inactive) in [10]; 22.3% (inactive) in test [11]; 42.3% (inactive) in [12]. Further, the inhibition of aggregation in test [2] was -3% (inactive). The nuclei count in test [2] came to 89%; in test [3], 103%. Further, the z-score is -0.367 in test [4] (setting [13]), -1.7 in test [4] (setting [14]) and 0.158 in [4] (setting [15]). The fluorescence slope in test [6] is -0.48 (inactive). In addition, the NADPH fluorescence slope in [7] is -2.2e-05 (inactive). The slope in test [8] was 0.00302 (inactive). In addition, the compound was called inactive in test [9].

Take `CNCCCC12CCC(c3ccccc31)c1ccccc12`: the cell count in [1] was 541. Besides, the inhibition was -4.8% (inactive) in test [1]; -80.6% (inactive) in test [3]; 3.45% (inactive) in test [5]; 6.33% (inactive) and 2.26% (inactive) in test [10]; -23.6% (inactive) in [11]; 55.4% (active) in [12]. Also, in test [2], the inhibition of aggregation is 19.8% (inactive). The nuclei count in test [2] was determined as 83.4%; in [3] it was 114%. The z-score was -1.24 in [4] (setting [13]), 0.435 in [4] (setting [14]) and 1.73 in [4] (setting [15]). Also, in [6], the fluorescence slope is -0.501 (inactive). Also, in [7], the NADPH fluorescence slope was -9.7e-05 (inactive). The slope in [8] is 0.00463 (inactive). Moreover, the outcome in test [9] was inactive.

With `Cn1c(-n2c(-c3ccco3)nc3ccccc3c2=O)nc2ccccc21`, in test [1], the cell count was 589. Besides, the inhibition is -10.5% (inactive) in test [1]; -8.3% (inactive) in [3]; 8.31% (inactive) in test [5]; 9.97% (inactive) in test [10]; 20.8% (inactive) in test [11]; 6.14% (inactive) in [12]. Further, the inhibition of aggregation in test [2] was 32% (inactive). Besides, the nuclei count was found to be 109% in test [2] and 126% in [3]. The values for the z-score in test [4] (setting [13]), in test [4] (setting [14]) and in test [4] (setting [15]) were 0.944, 0.431 and -0.392, respectively. Besides, the fluorescence slope in test [6] is -0.351 (inactive). In [7], the NADPH fluorescence slope is -6.3e-06 (inactive). Further, the slope in test [8] is 0.00557 (inactive). For the same compound, the outcome in [9] was inactive.

Turning to `CCCCC[C@H](O)/C=C/C1=C(CCCCCCC(=O)O)C(=O)CC1`, the cell count in [1] was 582. Further, the inhibition in test [1] was -10.1% (inactive); in test [3], -15.5% (inactive); in [5] it was -0.493% (inactive); in [10] it was -11.8% (inactive); in [11], 7.96% (inactive); in test [12], 34.1% (inactive). The inhibition of aggregation in [2] is -18.7% (inactive). Also, the nuclei count in [2] turned out to be 109%; in test [3] it was 111%. Further, the z-score in test [4] (setting [13]) was 0.0464; in test [4] (setting [14]), -0.541; in [4] (setting [15]) it was -1.16. The fluorescence slope in [6] was -0.474 (inactive). Also, the NADPH fluorescence slope in [7] was -5.2e-05 (inactive). In [8], the slope is 0.00393 (inactive). For the same compound, the compound was classed as inactive in [9].

As to `C[C@]12CC[C@@H]3c4ccc(O)cc4C(=O)C[C@H]3[C@@H]1CC[C@@H]2O`, the cell count in test [1] came to 575. Further, the inhibition was -1.5% (inactive) in test [1]; -48.8% (inactive) in test [3]; 10.2% (inactive) in [5]; -6.24% (inactive) in test [10]; -0.554% (inactive) in test [11]; 18.4% (inactive) in test [12]. Moreover, the inhibition of aggregation in test [2] was 12.4% (inactive). Also, the nuclei count in [2] is 79.9%; in test [3] it was 123%. Also, the z-score was found to be 0.0524 in test [4] (setting [13]), 0.457 in test [4] (setting [14]) and 1.93 in [4] (setting [15]). The fluorescence slope in [6] is -0.47 (inactive). In addition, in [7], the NADPH fluorescence slope was -7.3e-05 (inactive). Besides, the slope in [8] was 0.00515 (inactive). In addition, in test [9], the compound was called inactive.

Regarding `C[N+]12CCC(CC1)C(OC(=O)C(O)(c1ccccc1)c1ccccc1)C2` (stereo not given), the cell count in [1] came out at 609. In addition, the inhibition in [1] is -0.8% (inactive); in [3], -71.3% (inactive); in test [5] it was 3.45% (inactive); in test [10], -10.3% (inactive); in [11], 6.28% (inactive); in [12], 21.7% (inactive). Further, the inhibition of aggregation in test [2] was 3.7% (inactive). For the same compound, the nuclei count in test [2] was determined as 106%; in [3] it was 119%. The z-score in test [4] (setting [13]) was -0.393; in [4] (setting [14]), -0.0364; in [4] (setting [15]), 0.334. Moreover, the fluorescence slope in test [6] was -0.526 (inactive). Besides, the NADPH fluorescence slope in test [7] is -2.4e-05 (inactive). Moreover, the slope in test [8] was 0.00456 (inactive). Besides, in test [9], the compound was classed as inactive.

With `CN(C)c1ccc(O)c2c1CC1CC3[C@@H](N(C)C)C(=O)C(C(N)=O)=C(O)[C@]3(O)C(=O)C1=C2O` (stereo not given in full), in [1], the cell count stood at 516. Also, the inhibition is -12.2% (inactive) in test [1]; -55.7% (inactive) in test [3]; 1.48% (inactive) in [5]; 82.6% (active) in test [10]; 17.8% (inactive) in test [11]; 26.1% (inactive) in test [12]. For the same compound, the inhibition of aggregation in test [2] was 71.3% (active). Also, the nuclei count was 103% in [2] and 131% in [3]. Besides, the z-score is 0.362 in test [4] (setting [13]), 0.874 in test [4] (setting [14]) and 0.268 in test [4] (setting [15]). Also, in [6], the fluorescence slope was -0.51 (inactive). Also, the NADPH fluorescence slope in test [7] is -5e-06 (inactive). In [8], the slope is 0.00461 (inactive). In addition, the result in [9] was inactive.

On to `C[C@]12CC[C@@H]3c4ccc(O[C@@H]5O[C@H](C(=O)O)[C@@H](O)[C@H](O)[C@H]5O)cc4CC[C@H]3[C@@H]1C[C@@H](O)[C@@H]2O`, for which, in [1], the cell count is 606. Further, the inhibition in test [1] was -2.6% (inactive); in test [3], -146% (inactive); in test [5] it was 1.48% (inactive); in test [10] it was -2.21% (inactive); in [11] it was 15% (inactive); in [12] it was 32.3% (inactive). Further, in test [2], the inhibition of aggregation is -0.5% (inactive). Also, the nuclei count came to 90.1% in test [2] and 127% in test [3]. In addition, the z-score in [4] (setting [13]) was 0.0825; in test [4] (setting [14]) it was -0.52; in [4] (setting [15]), -0.309. For the same compound, the fluorescence slope in test [6] is -0.487 (inactive). Besides, in test [7], the NADPH fluorescence slope is -4.1e-05 (inactive). For the same compound, in test [8], the slope is 0.00431 (inactive). Besides, the compound was called inactive in test [9].

Take `CC(=O)OCC(=O)[C@@]12OC(C)(C)O[C@@H]1C[C@H]1[C@@H]3C[C@H](F)C4=CC(=O)C=C[C@]4(C)[C@@]3(F)[C@@H](O)C[C@@]12C`: the cell count in test [1] is 518. Besides, the inhibition in [1] was -0.9% (inactive); in test [3] it was -73.2% (inactive); in test [5] it was -2.46% (inactive); in [10], -12.6% (inactive); in [11], 5.9% (inactive); in test [12] it was 40.3% (inactive). Moreover, in test [2], the inhibition of aggregation is 2% (inactive). The nuclei count in [2] came to 53.2%; in [3], 104%. For the same compound, the z-score is -0.49 in [4] (setting [13]), -0.238 in [4] (setting [14]) and -0.0296 in test [4] (setting [15]). For the same compound, the fluorescence slope in [6] was -0.449 (inactive). Moreover, the NADPH fluorescence slope in test [7] is -7.8e-05 (inactive). Besides, the slope in test [8] was 0.00478 (inactive). The call in test [9] was inactive.

By inhibition is commonly meant the relative decrease from the control value, in per cent.
